Assay [1] can be described thus: antimalarial activity against Dd2 strain (AID 2302;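 active = growth inhibition above 50% at the single 2 µM test dose, taken to imply half-maximal potency below 2 µM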;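 note: 0% = DMSO untreated growth and 100% = chloroquine plus artemisinin killed control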). To be noted: P. falciparum Dd2 in RBCs, LDH growth readout, 72 h; at 2 µM; stronger effect = higher value.
The nature of assay [2]: human hepatoma cell viability loss – ATP luminescence, cytotoxicity control for P. falciparum antimalarial project, primary screen (AID 2303;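 active = inhibition above 50%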;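 note: 0% = DMSO wells and 100% = digitonin-killed cells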). To be noted: HepG2 viability, 24-48 h, at 10 µM, stronger effect = higher value.
The target of assay [3] is L-lactate dehydrogenase (Plasmodium falciparum (isolate CDC / Honduras)) (UniProt Q27743). Description: PfLDH activity inhibition – cell lysate, 3D7 strain, counter-screen for P. falciparum growth inhibition project (AID 2304).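 Note: 0% = vehicle and 100% = reference inhibitor.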 To be noted: P. falciparum 3D7 crude extract, LDH APAD/NBT absorbance; at 2 µM; stronger effect = higher value.
The nature of assay [4]: inhibition of 3D7 malaria parasite growth – strain 3D7 (AID 2306).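 Note: 0% = DMSO wells and 100% = chloroquine plus artemisinin control wells.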 As to conditions: P. falciparum 3D7 erythrocytic growth, LDH absorbance, 72 h; at 2 µM; stronger effect = higher value.
The target of assay [5] is Calcium-dependent protein kinase 1 (Plasmodium falciparum (isolate 3D7)) (UniProt P62344). Description: PfCDPK1 kinase inhibitors, biochemical, TCAMS library (AID 1159585; cut-off not given, nearly all actives have IC50 up to about 0.98 µM;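 note: inhibitors leave more ATP so luminescence rises with inhibition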). To be noted: recombinant PfCDPK1, Kinase-Glo ATP depletion luminescence. On the technique in general: In Kinase-Glo more light means more ATP remaining.
The target of assay [6] is Plasmodium falciparum protein kinase 6 (PK6, PF3D7_1337100) (UniProt Q8IDW1). Description: PfPK6 kinase inhibitors, biochemical, TCAMS library (AID 1159586). To be noted: recombinant PfPK6, Kinase-Glo ATP depletion luminescence.
Assay [7] concerns the target Protein kinase 7 (PK7), Plasmodium falciparum 3D7 (PF3D7_0213400) (UniProt Q7YTF7). Description: inhibition of Plasmodium PK7 catalytic activity – biochemical, TCAMS antimalarial set, Kinase-Glo luminescence (AID 1159587). To be noted: recombinant PfPK7, Kinase-Glo ATP depletion luminescence.
The target of assay [8] is Calcium-dependent protein kinase 4 (Plasmodium falciparum (isolate 3D7)) (UniProt Q8IBS5). Description: PfCDPK4 kinase inhibitors, biochemical, TCAMS library (AID 1159588; cut-off not given, nearly all actives have IC50 up to about 0.91 µM). As to conditions: recombinant PfCDPK4, Kinase-Glo ATP depletion luminescence.

Molecules are shown by their SMILES. A number with no mark means an inactive call. For some assays here: Entries with a potency or affinity are not part of this list. Calls of active or inactive are those of the source. Unless noted, the rule behind the calls is not given here.

Sequence of Calcium-dependent protein kinase 1 (Plasmodium falciparum (isolate 3D7)) (P62344 whole entry, looked up): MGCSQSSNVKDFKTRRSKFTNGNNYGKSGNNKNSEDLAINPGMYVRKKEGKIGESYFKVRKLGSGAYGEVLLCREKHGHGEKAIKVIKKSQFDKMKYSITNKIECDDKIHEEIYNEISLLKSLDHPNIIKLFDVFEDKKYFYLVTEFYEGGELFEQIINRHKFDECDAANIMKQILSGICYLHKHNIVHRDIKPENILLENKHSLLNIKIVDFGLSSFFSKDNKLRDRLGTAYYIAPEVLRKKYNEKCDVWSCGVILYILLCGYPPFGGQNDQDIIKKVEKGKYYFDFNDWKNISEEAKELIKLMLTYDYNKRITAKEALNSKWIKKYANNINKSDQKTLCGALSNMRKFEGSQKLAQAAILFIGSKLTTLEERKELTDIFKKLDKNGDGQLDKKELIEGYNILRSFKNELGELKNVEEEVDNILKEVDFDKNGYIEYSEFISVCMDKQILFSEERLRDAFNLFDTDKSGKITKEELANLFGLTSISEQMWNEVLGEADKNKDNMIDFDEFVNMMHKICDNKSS
Sequence of Protein kinase 7 (PK7), Plasmodium falciparum 3D7 (PF3D7_0213400) (Q7YTF7 1-343): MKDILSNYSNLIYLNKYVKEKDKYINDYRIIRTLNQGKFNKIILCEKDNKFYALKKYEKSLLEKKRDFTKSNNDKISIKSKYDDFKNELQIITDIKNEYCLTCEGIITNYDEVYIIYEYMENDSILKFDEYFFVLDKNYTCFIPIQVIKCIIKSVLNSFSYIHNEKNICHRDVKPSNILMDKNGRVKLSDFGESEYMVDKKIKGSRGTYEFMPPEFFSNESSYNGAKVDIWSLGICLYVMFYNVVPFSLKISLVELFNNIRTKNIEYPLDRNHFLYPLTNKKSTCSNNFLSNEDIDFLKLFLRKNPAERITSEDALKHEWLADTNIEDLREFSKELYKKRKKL
Sequence of Plasmodium falciparum protein kinase 6 (PK6, PF3D7_1337100) (Q8IDW1 1-305): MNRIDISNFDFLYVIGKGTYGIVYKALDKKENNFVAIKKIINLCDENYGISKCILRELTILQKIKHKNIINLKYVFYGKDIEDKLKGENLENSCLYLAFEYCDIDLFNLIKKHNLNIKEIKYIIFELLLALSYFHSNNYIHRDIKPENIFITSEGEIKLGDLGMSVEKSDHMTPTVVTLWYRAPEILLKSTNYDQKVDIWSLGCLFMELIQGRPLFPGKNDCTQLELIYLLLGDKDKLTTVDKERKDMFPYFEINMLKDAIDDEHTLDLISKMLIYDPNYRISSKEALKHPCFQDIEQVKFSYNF
Sequence of Calcium-dependent protein kinase 4 (Plasmodium falciparum (isolate 3D7)) (Q8IBS5 whole entry, looked up): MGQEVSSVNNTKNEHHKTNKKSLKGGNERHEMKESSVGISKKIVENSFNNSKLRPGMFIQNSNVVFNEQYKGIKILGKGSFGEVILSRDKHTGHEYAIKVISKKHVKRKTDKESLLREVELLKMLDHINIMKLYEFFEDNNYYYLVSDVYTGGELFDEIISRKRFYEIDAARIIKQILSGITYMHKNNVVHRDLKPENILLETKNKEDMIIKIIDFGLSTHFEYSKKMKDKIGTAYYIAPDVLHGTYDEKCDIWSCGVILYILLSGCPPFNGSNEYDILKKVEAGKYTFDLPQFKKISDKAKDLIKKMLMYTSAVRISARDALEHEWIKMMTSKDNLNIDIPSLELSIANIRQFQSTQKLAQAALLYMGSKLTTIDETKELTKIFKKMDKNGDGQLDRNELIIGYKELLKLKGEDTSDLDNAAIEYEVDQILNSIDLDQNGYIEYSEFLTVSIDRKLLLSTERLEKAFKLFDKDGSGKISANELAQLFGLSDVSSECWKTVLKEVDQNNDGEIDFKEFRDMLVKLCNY
Sequence of L-lactate dehydrogenase (Plasmodium falciparum (isolate CDC / Honduras)) (Q27743 whole entry, looked up): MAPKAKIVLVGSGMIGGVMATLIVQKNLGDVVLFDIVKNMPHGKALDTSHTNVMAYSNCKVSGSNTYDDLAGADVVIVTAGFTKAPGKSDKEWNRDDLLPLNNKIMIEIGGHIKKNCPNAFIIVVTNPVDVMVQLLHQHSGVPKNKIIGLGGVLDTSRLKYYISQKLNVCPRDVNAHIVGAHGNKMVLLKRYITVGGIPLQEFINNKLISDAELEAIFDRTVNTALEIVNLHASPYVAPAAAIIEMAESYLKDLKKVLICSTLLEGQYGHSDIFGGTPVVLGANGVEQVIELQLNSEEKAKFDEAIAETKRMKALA

Broadly, the inhibition is the change of the read-out against control, counted positive when it falls. `O=C(NCC1CCC1)c1cnc(Nc2cccc(Cl)c2)nc1N1CCC1`: the growth inhibition was 75% (active) in assay [1] and 98% (active) in assay [4]. The inhibition in assay [2] is 21%; in assay [3], 2%. The result in assay [5], in assay [6], in assay [7] and in assay [8] was inactive.

As to `COc1cc2nc(N3CCC(CNC(=O)c4ccc(NC(=O)c5ccc(Cl)cc5)cc4)CC3)nc(N)c2cc1OC`, the growth inhibition was 100% (active) in assay [1] and 101% (active) in assay [4]. Further, the inhibition in assay [2] was 98% (active); in assay [3], 0%. The outcome in assay [5], in assay [6], in assay [7] and in assay [8] was inactive.

Turning to `CC[C@H](C)CNC(=O)c1cncc(-c2cccc(CN(C)C3CCN(C)CC3)c2)c1`, the growth inhibition is 59% (active) in assay [1] and 101% (active) in assay [4]. Besides, the inhibition was 9% in assay [2] and 1% in assay [3]. In addition, the result in assay [5], in assay [6], in assay [7] and in assay [8] was inactive.

For `CN(C)c1ccc(CN2CCC(NC(=O)c3ccc(-c4ccc(N(C)C)cc4)s3)CC2)cc1`, the results for the growth inhibition in assay [1] and in assay [4] were 21% and 93% (active), respectively. Further, the inhibition was 24% in assay [2] and -2% in assay [3]. The outcome in assay [5], in assay [6], in assay [7] and in assay [8] was inactive.

Consider `O=C1CCCN1CCCNCc1ccc(-c2ccc(-c3nc4ccc(F)cc4[nH]3)cc2)cc1`, for which the growth inhibition is 99% (active) in assay [1] and 100% (active) in assay [4]. In addition, the inhibition in assay [2] is 16%; in assay [3] it was -3%. In addition, the result in assay [5], in assay [6], in assay [7] and in assay [8] was inactive.

As for `c1cc(Cc2ccc(Nc3c4ccccc4nc4ccccc34)cc2)cc(Nc2c3ccccc3nc3ccccc23)c1`, the growth inhibition in assay [1] and in assay [4] was 100% (active) each time. The inhibition in assay [2] was 91% (active); in assay [3], -5%. Also, the outcome in assay [5], in assay [6], in assay [7] and in assay [8] was inactive.

Take `FC(F)(F)c1ccc2nc(-c3cccc(-c4ccc(CNCCN5CCNCC5)cc4)c3)[nH]c2c1`: the growth inhibition in assay [1] is 0%; in assay [4] it was 96% (active). Further, the inhibition in assay [2] is 17%; in assay [3], 4%. Further, the result in assay [5], in assay [6], in assay [7] and in assay [8] was inactive.

Turning to `O=C(Cn1c(CCc2cccc(F)c2F)cc(=O)c2ccccc21)N(CCN1CCCCC1)Cc1ccc(-c2ccc(C(F)(F)F)cc2)cc1`, the growth inhibition in assay [1] is 59% (active); in assay [4], 101% (active). Further, the inhibition was 9% in assay [2] and -6% in assay [3]. The result in assay [5], in assay [6], in assay [7] and in assay [8] was inactive.

In the case of `O=C(NC1CCCCC1)N(Cc1cccc(-c2ccc(CNCc3ccc4c(c3)OCO4)cc2)c1)C1CCN(Cc2ccccc2)CC1`, the results for the growth inhibition in assay [1] and in assay [4] were 59% (active) and 92% (active), respectively. The inhibition is 13% in assay [2] and -9% in assay [3]. For the same compound, the outcome in assay [5], in assay [6], in assay [7] and in assay [8] was inactive.

As to `CO/C(=C\C=C\c1cc2cc(Cl)c(Cl)cc2[nH]1)C(=O)NCCCNC12CC3CC(CC(C3)C1)C2`, the figures for the growth inhibition in assay [1] and in assay [4] were 76% (active) and 99% (active), respectively. Moreover, the inhibition in assay [2] is 29%; in assay [3] it was -2%. For the same compound, the outcome in assay [5], in assay [6], in assay [7] and in assay [8] was inactive.

Regarding `COc1ccc(Oc2cnc(N)nc2N)c(C(C)C)c1`, the growth inhibition was -2% in assay [1] and 97% (active) in assay [4]. Also, the inhibition is 58% (active) in assay [2] and 4% in assay [3]. For the same compound, the result in assay [5], in assay [6], in assay [7] and in assay [8] was inactive.

In the case of `Nc1nc2cccc3ccc4cccc1c4c32`, the values for the growth inhibition in assay [1] and in assay [4] were 69% (active) and 101% (active), respectively. The inhibition in assay [2] is 26%; in assay [3], -1%. Further, the result in assay [5], in assay [6], in assay [7] and in assay [8] was inactive.

Take `O=C(Nc1ccc(OC2CCN(Cc3ccsc3)C2)c(Cl)c1)c1ccc(F)cc1` (configuration not stated): the growth inhibition is 73% (active) in assay [1] and 89% (active) in assay [4]. The results for the inhibition in assay [2] and in assay [3] were -3% and -8%, respectively. The outcome in assay [5], in assay [6], in assay [7] and in assay [8] was inactive.

As to `Cc1ccc2[nH]c3c(NCCCN(C)C)ncnc3c2c1`, the growth inhibition in assay [1] was -2%; in assay [4], 99% (active). Also, the inhibition in assay [2] is 1%; in assay [3], -4%. Besides, the result in assay [5], in assay [6], in assay [7] and in assay [8] was inactive.

As for `Cc1ccccc1N1CCN(c2ccc(C(=O)NC3CC3)cn2)CC1`, the growth inhibition in assay [1] and in assay [4] was 96% (active) in each case. Further, the inhibition in assay [2] was 14%; in assay [3], 0%. The outcome in assay [5], in assay [6], in assay [7] and in assay [8] was inactive.

With `CCCCCC(=O)NCC(NCCCNc1cc(=O)c2ccccc2[nH]1)c1cc(Br)cc(Br)c1` (configuration not stated), the growth inhibition in assay [1] was 66% (active); in assay [4], 96% (active). In addition, the inhibition is -1% in assay [2] and -8% in assay [3]. Moreover, the result in assay [5], in assay [6], in assay [7] and in assay [8] was inactive.

For `O=C(Nc1ccccc1)Nc1cccc(-c2nn3c(OCC4CCCCN4)cccc3c2-c2ccncc2)c1` (configuration not stated), the figures for the growth inhibition in assay [1] and in assay [4] were 82% (active) and 97% (active), respectively. Besides, the inhibition was 9% in assay [2] and -7% in assay [3]. The outcome in assay [5], in assay [6], in assay [7] and in assay [8] was inactive.

With `CC(C)(C)c1ccc(CN2CCC(NC(=O)c3cc(-c4cccc(C(F)(F)F)c4)cs3)C2)cc1` (configuration not stated), the growth inhibition in assay [1] was 85% (active); in assay [4], 98% (active). The inhibition in assay [2] was 24%; in assay [3] it was -1%. In addition, the result in assay [5], in assay [6], in assay [7] and in assay [8] was inactive.

As to `CCC(C)NC(=O)Nc1cccc(-c2cccc(-c3nc4c(C)cccc4[nH]3)c2)c1` (configuration not stated), the values for the growth inhibition in assay [1] and in assay [4] were 27% and 101% (active), respectively. Besides, the inhibition was 3% in assay [2] and 5% in assay [3]. Moreover, the outcome in assay [5], in assay [6], in assay [7] and in assay [8] was inactive.

(Values after PubChem BioAssay.)
